We go through eleven molecules from PubChem BioAssay.

Each structure is given as a SMILES string. Where “and” joins values, the source holds several entries; their conditions need not be identical. Equal entries are not always repeated. Inconclusive results are not listed. For some assays here: Measured potencies and affinities stand elsewhere. Calls of active or inactive are those of the source. Cut-off read from the data, not from the text of the source, unless noted: active = inhibition above about 80%; inactive = the rest. Numbered stars: 1 amine (or outer) side, 2 acyl side, 3 side chain; on linkers, the order of the positions; unused ones are H or OH. Bridge positions count the residues as written; N and C are the ends. Square brackets hold non-standard residues; d marks the D form. Peptide text beside a SMILES is read from it. I, II: the chains in the order shown. Actinocin(9to1) = Cc1c2oc3c(C)ccc(C(=O)[*:1])c3nc-2c(C(=O)[*:2])c(N)c1=O; NMeV = CN[CH](C(=O)O)C(C)C; Sar = CNCC(=O)O

Assay [1] in a line: polyglutamine-triggered caspase-3 activation inhibitors, cell-based (AID 1583). The note with it: polyglutamine-induced caspase-3 activation, cell assay; stronger effect = higher value;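 tested at 10 µM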.
A short description of assay [2]: suppressors of polyQ aggregation in yeast, 75Q-TubU reporter (AID 1593). The note with it: Yeast 75Q polyglutamine aggregation reporter.
Assay [3] is described as follows: rescue of polyQ-huntingtin neuronal dysfunction in worms, whole organism, C. elegans mechanosensory neurons, N-terminal huntingtin (AID 1599). The settings on record: touch response, stronger effect = higher value.
Assay [4] is described as follows: inhibitors of mitochondrial cytochrome c release, biochemical, purified mitochondria (AID 1603).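 Note: mouse liver mitochondria challenged with calcium chloride; signal normalized to the plate average as 100%.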 The settings on record: stronger effect = lower value.
Assay [5] in a line: inhibitors of polyQ protein aggregation (AID 1604). The note with it: polyglutamine-induced protein aggregation inhibition assay; stronger effect = higher value; tested at 2.5 µM.
A short description of assay [6]: growth inhibition of DIPG glioma cells, dose response, cell-based, SU-DIPG-XIII, MIPE4.0, CellTiter-Glo, qHTS (AID 1347061; cut-off not given, nearly all actives have AC50 up to about 37 µM;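 note: cells exposed to compound for 48 hours before readout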). The note with it: SU-DIPG-XIII viability, CellTiter-Glo ATP luminescence.
Assay [7] can be described thus: growth inhibition of DIPG glioma cells, dose response, cell-based, SU-DIPG-IV, MIPE4.0, CellTiter-Glo, qHTS (AID 1347063; cut-off not given, nearly all actives have AC50 up to about 30 µM;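 note: compound exposure lasted 48 hours before the viability readout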). The note with it: SU-DIPG-IV viability, CellTiter-Glo ATP luminescence.
Assay [8] can be described thus: growth inhibition of DIPG glioma cells, dose response, cell-based, SU-DIPG-XIII, MIPE5.0, CellTiter-Glo, qHTS (AID 1347064; cut-off not given, nearly all actives have AC50 up to about 23 µM;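 for AC50: cells exposed to compound for 48 hours before the viability read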). The settings on record: SU-DIPG-XIII viability, CellTiter-Glo ATP luminescence.
Assay [9] in a line: SU-DIPG-VI glioma cell viability, MIPE4.0 library, CellTiter-Glo luminescence, qHTS (AID 1347066; cut-off not given, nearly all actives have AC50 up to about 30 µM;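 note: cells exposed to compound for 48 hours before readout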). The settings on record: CellTiter-Glo ATP luminescence. (In general: In ATP-based viability assays light output follows the ATP content of the culture.)
Assay [10] is described as follows: JHH-DIPG-1 glioma cell viability, MIPE5.0 library, CellTiter-Glo luminescence, qHTS (AID 1347067; cut-off not given, nearly all actives have AC50 up to about 26 µM;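 note: cells exposed to compound for 48 hours before readout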). The settings on record: JHH-DIPG-1 glioma viability, CellTiter-Glo ATP luminescence.
For assay [11], the target named is ATP-dependent translocase ABCB1 (Homo sapiens) (UniProt P08183). The experiment in a line: MDR1 (ABCB1) efflux transporter inhibition, cell-based (AID 377; in the data active = fluorescence slope change above about 50%). The settings on record: MDR1-expressing cells, fluorescent substrate accumulation slope; stronger effect = higher value; concentration not given here.
Sequence of ATP-dependent translocase ABCB1 (Homo sapiens) (P08183 whole entry, looked up, the tested form may be a part): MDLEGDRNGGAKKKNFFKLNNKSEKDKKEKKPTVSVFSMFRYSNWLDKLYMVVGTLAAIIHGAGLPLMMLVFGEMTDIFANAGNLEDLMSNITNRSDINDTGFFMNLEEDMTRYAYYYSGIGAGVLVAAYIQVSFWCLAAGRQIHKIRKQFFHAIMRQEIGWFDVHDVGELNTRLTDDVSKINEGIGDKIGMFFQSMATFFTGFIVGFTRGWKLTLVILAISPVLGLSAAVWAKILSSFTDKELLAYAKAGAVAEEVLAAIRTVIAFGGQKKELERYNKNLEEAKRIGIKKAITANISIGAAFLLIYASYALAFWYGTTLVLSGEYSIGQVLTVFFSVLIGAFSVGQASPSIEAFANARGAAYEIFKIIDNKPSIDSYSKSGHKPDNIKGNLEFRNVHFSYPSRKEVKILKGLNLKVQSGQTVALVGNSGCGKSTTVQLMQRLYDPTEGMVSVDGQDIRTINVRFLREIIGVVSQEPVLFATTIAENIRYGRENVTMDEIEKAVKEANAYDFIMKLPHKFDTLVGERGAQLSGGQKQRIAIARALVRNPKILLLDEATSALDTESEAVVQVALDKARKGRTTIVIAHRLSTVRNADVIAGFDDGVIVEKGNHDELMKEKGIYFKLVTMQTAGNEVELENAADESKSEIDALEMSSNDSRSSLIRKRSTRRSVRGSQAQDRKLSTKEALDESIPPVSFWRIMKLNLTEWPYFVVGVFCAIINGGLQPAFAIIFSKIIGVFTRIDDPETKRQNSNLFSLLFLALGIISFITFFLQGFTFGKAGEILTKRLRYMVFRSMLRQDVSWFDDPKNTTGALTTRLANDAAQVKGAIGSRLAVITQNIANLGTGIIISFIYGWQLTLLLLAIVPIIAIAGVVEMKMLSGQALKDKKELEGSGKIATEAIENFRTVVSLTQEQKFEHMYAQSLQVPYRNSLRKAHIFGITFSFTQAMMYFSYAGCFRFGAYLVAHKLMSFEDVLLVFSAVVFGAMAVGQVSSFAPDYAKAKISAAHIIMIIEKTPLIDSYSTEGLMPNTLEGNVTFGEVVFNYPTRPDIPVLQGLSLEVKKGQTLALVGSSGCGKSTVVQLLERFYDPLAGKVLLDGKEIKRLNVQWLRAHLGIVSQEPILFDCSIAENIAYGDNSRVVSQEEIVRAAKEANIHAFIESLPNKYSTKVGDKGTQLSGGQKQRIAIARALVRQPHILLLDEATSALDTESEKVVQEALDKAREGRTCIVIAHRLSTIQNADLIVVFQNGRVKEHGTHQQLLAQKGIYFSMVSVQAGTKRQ
Assay [12] concerns the target Mitogen-activated protein kinase 7 (Homo sapiens) (UniProt Q13164). Description: ERK5 transactivation activators in reporter cells, primary screen, cell-based, HTS (AID 1508626;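 active = luciferase signal above three times the same-plate solvent-only control wells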;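 note: luciferase driven by Gal4-ERK5 fusion binding five Gal4 sites before minimal TATA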). The note with it: HeLa Gal4-ERK5 transactivation, 18 h, at 5 µM, stronger effect = higher value.
Assay [13] in a line: LFS_MB_1R medulloblastoma cell growth inhibition, synergistic combos for chromothripsis tumors, cisplatin or BGB combos (AID 1671452).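 Note: cells exposed for 96 hours before readout.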 The note with it: LFS_MB_1R medulloblastoma cells, stronger effect = higher value.
Assay [14] in a line: CRL2098 osteosarcoma cell growth inhibition, synergistic combos for chromothripsis tumors, BGB or cisplatin IC20 combos (AID 1671454).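 Note: cells exposed for 96 h before readout; 0% = vehicle DMSO and 100% = killing by high DMSO.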 The settings on record: CRL2098 osteosarcoma cells, drug combinations, stronger effect = higher value.
Assay [15] in a line: HD-MB03 medulloblastoma cell growth inhibition, synergistic combos for chromothripsis tumors, BGB or cisplatin IC20 combos (AID 1671455; in the data active = inhibition above about 83%;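 note: 0% = vehicle DMSO and 100% = high DMSO as cytotoxic control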). The note with it: HD-MB03 medulloblastoma cells, stronger effect = higher value.
Assay [16] can be described thus: UWB1.289 ovarian carcinoma cell growth inhibition, synergistic combos for chromothripsis tumors, BGB or cisplatin combos (AID 1671456).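 Note: cells exposed to compound for four days; 0% = vehicle DMSO and 100% = killing by high DMSO.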 The settings on record: UWB1.289 ovarian carcinoma cells, stronger effect = higher value.
A short description of assay [17]: LFS_MB_2R medulloblastoma cell growth inhibition, synergistic combos for chromothripsis tumors, cisplatin combos (AID 1671457).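 Note: cells exposed to compound for four days before readout.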 The note with it: LFS_MB_2R medulloblastoma cells, stronger effect = higher value.
The nature of assay [18]: UWB1.289_BRCA1 ovarian cancer growth, cell-based, BGB or cisplatin combinations (AID 1671459). The note with it: UWB1.289 BRCA1 ovarian carcinoma, drug combinations, stronger effect = higher value.
The nature of assay [19]: human astrocyte viability loss, single and combined drugs, cytotoxicity control for chromothriptic childhood tumor combination screen, cell-based, BGB or cisplatin IC20 combos (AID 1671460).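 Note: cells exposed to compounds for 96 hours before viability readout; 0% = vehicle and 100% = killing control.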 The settings on record: Human astrocytes, drug combinations, stronger effect = higher value.
[20] abbreviates: measured here: combination with cisplatin, at 0.5 µM.
Setting [21] is: measured here: combination with cisplatin, at 5 µM.

Sequence of Mitogen-activated protein kinase 7 (Homo sapiens) (Q13164 whole entry, looked up, the tested form may be a part): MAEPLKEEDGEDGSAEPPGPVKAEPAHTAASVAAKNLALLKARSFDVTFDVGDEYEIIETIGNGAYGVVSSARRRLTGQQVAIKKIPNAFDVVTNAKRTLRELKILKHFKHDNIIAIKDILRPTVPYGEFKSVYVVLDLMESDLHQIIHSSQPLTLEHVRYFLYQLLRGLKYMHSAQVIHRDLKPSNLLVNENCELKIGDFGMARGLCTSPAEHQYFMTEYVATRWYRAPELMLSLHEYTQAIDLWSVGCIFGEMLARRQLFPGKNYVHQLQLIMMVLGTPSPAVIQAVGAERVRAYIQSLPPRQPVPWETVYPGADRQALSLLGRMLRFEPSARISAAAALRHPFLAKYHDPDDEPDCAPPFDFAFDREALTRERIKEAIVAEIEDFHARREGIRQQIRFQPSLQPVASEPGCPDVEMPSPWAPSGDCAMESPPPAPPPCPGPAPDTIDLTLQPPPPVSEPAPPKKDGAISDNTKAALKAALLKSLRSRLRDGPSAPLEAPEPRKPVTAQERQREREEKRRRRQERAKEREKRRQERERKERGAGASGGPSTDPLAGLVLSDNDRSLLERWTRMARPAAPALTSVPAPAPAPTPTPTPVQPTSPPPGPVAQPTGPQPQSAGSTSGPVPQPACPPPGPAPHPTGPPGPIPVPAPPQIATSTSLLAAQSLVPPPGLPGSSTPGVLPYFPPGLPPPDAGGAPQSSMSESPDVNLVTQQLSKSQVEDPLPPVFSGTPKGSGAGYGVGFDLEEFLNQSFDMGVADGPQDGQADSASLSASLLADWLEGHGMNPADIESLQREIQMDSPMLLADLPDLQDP

In general, inhibition refers to the relative decrease from the control value, in per cent. Consider `CN1C2CCC1CC(OC(c1ccccc1)c1ccccc1)C2` (stereo not drawn), for which the inhibition in assay [1] was -6.22%. The molecule also returned a score in assay [2] of 1.2. The rescue above control in assay [3] was -5.92. Besides, the cytochrome c release ratio in assay [4] came to 1. This molecule yielded an inhibition of aggregation in [5] of 62%.
In general, AC50 refers to the concentration at which the activity in the assay is half-maximal. `Cc1c2oc3c(C)ccc(C(=O)NC4C(=O)NC(C(C)C)C(=O)N5CCCC5C(=O)N(C)CC(=O)N(C)C(C(C)C)C(=O)OC4C)c3nc-2c(C(=O)NC2C(=O)NC(C(C)C)C(=O)N3CCCC3C(=O)N(C)CC(=O)N(C)C(C(C)C)C(=O)OC2C)c(N)c1=O` (stereo not drawn) (I: TVP[Sar][NMeV] / II: TVP[Sar][NMeV]; ester I:1-I:C, II:1-II:C; linker I:N-II:N via Actinocin(9to1); configuration not given here): the result in [6], in assay [7] and in assay [9] was inactive. Moreover, the half-maximal activity concentration (AC50) was 3.62 nM (active) in assay [8] and 6.45 nM (active) in assay [10].
For the molecule `CC(C(O)c1ccc(O)cc1)N1CCC(Cc2ccccc2)CC1` (stereo not drawn), the fluorescence slope change in [11] is 23.8% (inactive).
Turning to `C=C1/C(=C\C=C2/CCC[C@]3(C)[C@@H]([C@H](C)CCCC(C)(C)O)CC[C@@H]23)C[C@@H](O)C[C@@H]1O`, the half-maximal activity concentration (AC50) was 3320 nM (active) in assay [7] and 16600 nM (active) in [9]. The call in assay [8] was inactive.
Turning to `CCCc1nc(C(C)(C)O)c(C(=O)O)n1Cc1ccc(-c2ccccc2-c2nn[nH]n2)cc1`, the molecule was classed as inactive in assay [7], in assay [8], in assay [9] and in [10].
For `CN(C)CC/C=C1/c2ccccc2COc2ccccc21`, in assay [1], the inhibition is -9.13%. Moreover, the score in [2] was 1.4. Moreover, the rescue above control in [3] came out at 2.19. Also, in assay [4], the cytochrome c release ratio was found to be 0.69. Further, the inhibition of aggregation in assay [5] came to 92.3%.
For the molecule `C[C@]12C=CC(=O)C=C1CC[C@@H]1[C@@H]2[C@@H](O)C[C@@]2(C)[C@H]1CC[C@]2(O)C(=O)COC(=O)CCC(=O)O`, the luciferase signal in [12] is 80 AU (inactive).
For the molecule `CCN(CC)CCOc1ccc(C(=C(Cl)c2ccccc2)c2ccccc2)cc1`, the luciferase signal in [12] is 68 AU (inactive).
As to `CCC(=O)NS(=O)(=O)c1ccc(-c2c(-c3ccccc3)noc2C)cc1`, the call in assay [10] was inactive.
With `CO[C@H]1O[C@@H]2O[C@@]3(C)CC[C@H]4[C@H](C)CC[C@@H]([C@H]1C)[C@@]24OO3`, the result in assay [6], in [7], in assay [8], in [9] and in assay [10] was inactive.
In the case of `CO[C@H]1C=CO[C@@]2(C)Oc3c(C)c(O)c4c(O)c(c5c(nc6cc(C)ccn65)c4c3C2=O)NC(=O)C(C)=CC=C[C@H](C)[C@H](O)[C@@H](C)[C@@H](O)[C@@H](C)[C@H](OC(C)=O)[C@@H]1C`, the inhibition in assay [13] (at 0.5 µM) is 17.8% (inactive) and -17.4% (inactive); in [13] (measured here: combination with BGB IC40, at 0.05 µM) it was -4.04% and -14.4%; in [13] (setting [20]) it was -10.1% and -31.8%; in assay [13] (setting [21]) it was -6.72% and -38.3%; in assay [14] (at 0.5 µM), -18.8% (inactive) and -34.3% (inactive); in assay [14] (measured here: combination with BGB at IC20, at 0.5 µM) it was -28.7% and -29%. Also, the inhibition in [14] (measured here: combination with cisplatin at IC20, at 0.5 µM) is -10.1% and -43.6%; in [15] (at 0.5 µM), -6.38% (inactive) and 5.86% (inactive); in assay [15] (measured here: combo with BGB at IC20, at 0.5 µM), -2.33% and 1.22%; in assay [15] (measured here: combo with cisplatin at IC20, at 0.5 µM), -9.26% and 19.1%; in assay [16] (at 0.5 µM) it was 4.48% (inactive) and 6.54% (inactive); in [16] (measured here: inhibition with BGB combination, at 0.05 µM), -18.6% and -11.7%. Also, the inhibition in [16] (measured here: inhibition with cisplatin combination, at 0.05 µM) was -10.6% and 10.3%; in assay [17] (at 0.5 µM), -17.5% (inactive) and -15.1% (inactive); in assay [17] (setting [20]), -7.91% and -17.1%; in assay [17] (setting [21]) it was -18% and -13.3%; in assay [18] (BGB combination, concentration series, at 5 µM) it was 3.57% and 12%; in [18] (at 0.5 µM) it was 6.89% (inactive) and 6.14% (inactive). Also, the inhibition in assay [18] (cisplatin combination, concentration series, at 5 µM) is 5.53% and -6.86%; in assay [19] (at 0.5 µM), -8.79% (inactive) and -10.8% (inactive); in [19] (measured here: combo with BGB IC20, at 0.5 µM), -1.97% and -5.46%; in assay [19] (measured here: combo with cisplatin IC20, at 0.5 µM), -27% and -10.4%.
